Experimental data: PubChem BioAssay (NCI)
The panel holds about 83,000 compounds, 20% with a hit somewhere; the sample as a whole holds those more often.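 Testing used 96-well plates and a 48-hour single-concentration exposure. Example: -40 means 40% of the starting cells died.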 A number with no mark means an inactive call. Calls of active or inactive are those of the source. The calls were made as follows: active = growth percent below 10; inactive = the rest.

Tests used:
Experiment in all cases: NCI-60 one-dose screen, 48 h (100 = growth as untreated, 0 = no growth, -100 = all killed)
Conditions in all cases: 10 µM unless noted
NCI-H226 lung = tested on: NCI-H226 lung
NCI-H322M lung = tested on: NCI-H322M lung
HOP-62 NSCLC = tested on: HOP-62 NSCLC
NCI-H460 lung = tested on: NCI-H460 lung
HOP-92 NSCLC = tested on: HOP-92 NSCLC
NCI-H522 lung = tested on: NCI-H522 lung
A549/ATCC NSCLC = tested on: A549/ATCC NSCLC
786-0 renal = tested on: 786-0 renal
COLO 205 colon = tested on: COLO 205 colon

Row | SMILES | growth (NCI-H226 lung) | growth (NCI-H322M lung) | growth (HOP-62 NSCLC) | growth (NCI-H460 lung) | growth (HOP-92 NSCLC) | growth (NCI-H522 lung) | growth (A549/ATCC NSCLC) | growth (786-0 renal) | growth (COLO 205 colon)
1 | C#CCOc1cc(N(CC)CC)ccc1C(C(=O)NC(C)(C)C)N(C(=O)C1CCc2cc(F)ccc2O1)c1ccc(Br)cc1 (stereo not given) | 81.2% | 82.5% | 77.1% | 60.3% | 89.6% | 67.7% | 65.1% | 81.7% | 59.1%
2 | COc1cc2oc(-c3cccc(C(=O)Nc4ccc(Cl)cc4)c3)cc(=O)c2c(OCCNC(=O)[C@H](CO)NC(=O)OC(C)(C)C)c1OC | 42% | 35.4% | 55.1% | 9.69% (active) | -2.01% (active) | 6.54% (active) | 23.8% | 32.4% | -43.4% (active)
3 | CC(=O)c1c(N)c(C#N)cn1-c1ccc(Cl)cc1Cl | 80.6% | 101% | 94.6% | 111% | 98.6% | 82.3% | 95.8% | 99.2% | 105%
4 | COC(OC)C1=C(C)OC(N)=C(C#N)C12C(=O)Nc1ccccc12 (stereo not given) | 90.2% | 98.3% | 111% | 97.2% | 118% | 6.48% (active) | 114% | 113% | 102%
5 | Cn1cc(-c2nnc(N)nc2-c2c[nH]c3ccc(Br)cc23)c2cc(Br)cnc21 | 74% | 71.5% | 70.7% | 62.1% | 43.4% | 6.2% (active) | 59.5% | 46.2% | 66.6%
6 | CC1(C)CC[C@]2(C(=O)O)CC[C@]3(C)C(=CCC4[C@@]5(C)C[C@@H](O)[C@@H]6OC(c7cccc(Br)c7)OC[C@@]6(C)C5CC[C@]43C)C2C1 (stereo not given in full) | 46.4% | 38.7% | 47.6% | 20.2% | 25.2% | 16.3% | 23% | 52.7% | -31.4% (active)
7 | CC1(C)CC[C@]2(C(=O)O)CC[C@]3(C)C(=CCC4[C@@]5(C)C[C@@H](O)[C@@H]6OC(c7ccco7)OC[C@@]6(C)C5CC[C@]43C)C2C1 (stereo not given in full) | 50.6% | 30.1% | 43.1% | 19.8% | -1.27% (active) | 20.7% | 18.3% | 42.7% | -86.9% (active)
8 | CC(=O)OCC1OC(OC2C(COC(C)=O)OC(n3cc(COc4ccc5ccc(=O)oc5c4)nn3)C(OC(C)=O)C2OC(C)=O)C(OC(C)=O)C(OC(C)=O)C1OC(C)=O (stereo not given) | 101% | 103% | 103% | 108% | 94.4% | 71.3% | 112% | 96.4% | 116%
9 | Nc1nnc(-c2c[nH]c3ccc(Br)cc23)c(-c2c[nH]c3ncc(Br)cc23)n1 | 39.3% | 53.5% | 49.4% | – | 21.5% | 30.9% | 42.2% | 34.7% | 48.3%
10 | Cc1ccc(NC(=O)CN2CCN(c3ncnc4c3cnn4-c3ccccc3)CC2)cc1 | 76.5% | 86.5% | 95.6% | 74% | 90.9% | – | 89.1% | 105% | 111%
11 | Cc1ccc(-c2nc(C#N)c(S(=O)(=O)N3CCN(S(=O)(=O)c4ccc(Cl)cc4)CC3)o2)cc1 | 87.6% | 97.1% | 63% | – | – | 71.2% | 94.3% | 49.1% | 124%
12 | COc1ccc(/C=C/c2nc3ccccc3n3c(-c4ccc(Cl)cc4)nnc23)cc1 | 95% | 104% | 96.8% | 88.6% | 69.5% | 64.2% | 90.4% | 88.8% | 92.4%
13 | CCOC(=O)C1=C(N)N(c2ccccc2)C2=C(C(=O)CC(C)(C)C2)C1c1ccc([N+](=O)[O-])cc1 (stereo not given) | 88% | 97.9% | 99% | 89.8% | – | 79.2% | 91.5% | 93.7% | 101%
14 | Cc1cccc(Nc2nc3ccccc3nc2/C=C/c2ccc(F)cc2)c1 | 95.2% | 95.5% | 99.7% | – | 84.5% | 79.4% | 91.2% | 97.3% | 106%
